Screening results as filed in PubChem BioAssay.
Hits are enriched below; roughly 19% of the tested compounds scored in any of these assays.
HT1080 IDH1KD tx: toxicity to HT-1080 IDH1 knockdown cells (counter line); Potency, µM (top dose mostly 46.1 µM), without a hit: at the top dose activity, negative = toxicity, most hits filed as cytotoxic; actives 2% (n = 360,000); HT-1080 IDH1 knockdown viability, ATP luminescence, 48 h;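 note: potency is the fitted concentration of half-maximal effect; 0% = DMSO wells and -100% = cell-free medium wells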
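Knockdown cells (IDH1KD HT-1080) received compounds 2 h after plating at 750 cells/well and were kept 48 h at 37 °C in 5% FBS RPMI. A CellTiter-Glo luminescence read gave % activity for curve fitting.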
DT40 TDP1 no CPT: qHTS for Inhibitors of human tyrosyl-DNA phosphodiesterase 1 (TDP1): qHTS in cells in absence of CPT. DT40 Tdp1-/- hTDP1 cells, no CPT, ATP luminescence, 48 h. Potency, µM (titrated, usually from 46.2 µM), inactives show at the top dose activity change, negative = growth inhibition, actives largely listed as inhibitors. actives 15% (n = 420,000). AID 686978, 2013; note: potency is the fitted concentration of half-maximal effect; nearly all actives have a fitted effect of over 55% in size
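No-CPT arm: Tdp1-/-;hTDP1 DT40 cells (400/well) plus compounds, incubated ≥48 hr at 37 °C. Readout CellTiter-Glo luminescence.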
DT40 TDP1 CPT: growth inhibition of DT40 Tdp1-/-;hTDP1 cells with camptothecin (screen for TDP1 inhibitors) | Potency, µM (doses to about 46.2 µM), without a hit: at the highest dose activity change, negative = growth inhibition, hits mostly inhibitors | actives 12% (n = 420,000) | chicken DT40 Tdp1-/-;hTDP1 cells + 20 nM CPT, ATP luminescence, 48 h; note: potency is the fitted concentration of half-maximal effect; nearly all actives have a fitted effect of over 55% in size
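Chicken DT40 Tdp1-/- cells stably complemented with human TDP1 were seeded at 400 cells/well in medium containing 20 nM camptothecin, exposed to pin-transferred compounds, and grown at 37 °C for at least 48 hr. Viability was read as ATP luminescence.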
HT1080NT lethal: kills 2HG-producing HT-1080-NT fibrosarcoma cells. HT-1080-NT fibrosarcoma viability, CellTiter-Glo ATP luminescence, 48 h. actives 1.6% (n = 360,000). Potency, µM (titrated, usually from 46.1 µM), inactives show top-dose activity, negative = less viability, actives largely listed as cytotoxic. AID 686970;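 note: NT is the 2HG producing partner of a matched IDH1 knockdown line; potency is the fitted concentration of half-maximal effect; 0% = DMSO-treated cells and -100% = media-only wells without cells; nearly all actives have a fitted effect of over 55% in size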
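750 cells/well, RPMI + 5% FBS; 2 h settle, compound pin-transfer, 48 h at 37 degrees C. CellTiter-Glo 10 min RT, luminescence. Normalized to DMSO and media-only wells.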
IL-1B inflam inh: inflammasome signaling inhibition, IL-1 beta readout; THP-1 LPS/ATP IL-1B secretion, AlphaLISA, 16 h; hits give low values; activity change, % at 57.5 µM; actives 4.7% (n = 360,000); AID 743279; in the data active = activity change below about -50%; inconclusive = mostly about -30% to -49%
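THP-1 cells pretreated 1 hr with compounds (up to 57.5 uM final), then stimulated with LPS (250 ng/mL final) plus ATP (1.25 mM final); secreted IL-1B measured by AlphaLISA after 16 hr, decreased signal indicating inhibition.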
Numbers without * were called inactive; i = inactive; ? = inconclusive; / = no result shown; [ ] = remark or other dose. Unless noted, calls come from the whole dose curve; as a rule, active = well fitted curve in the direction sought with a large enough effect; inconclusive = small, poorly fitted or top-dose-only effect, or another doubt; inactive = no such curve, though single readings can be large; an effect the other way counts as inactive or inconclusive. Unless noted, % is set by controls: 0 for no effect and ±100 for the full control effect.

SMILES	HT1080 IDH1KD tx	DT40 TDP1 no CPT	DT40 TDP1 CPT	HT1080NT lethal	IL-1B inflam inh
Cc1cccc2c1-c1sc(C(=O)NCc3ccccc3Cl)cc1CO2	/	26µM*	16µM*	/	/
Cc1cc(C)c2cc(C(=O)Nc3ccc(C)c(F)c3)[nH]c2c1	-12%	4%	?	-5%	-3
CCOc1ccc(NS(=O)(=O)c2ccc(NC(=S)NC(=O)CC(C)C)cc2)cc1	-5%[9.24 µM]	?	?	?	0
C[C@@H]1CN(Cc2ccc3c(c2)CN(Cc2nc(-c4ccccc4)cs2)CCO3)C[C@H](C)O1	/	23µM*	-7%[9.04 µM]	/	/
CCCC1=C(C(=O)OCC)C(c2cc(Cl)cc(OC)c2OCC(=O)OCC)NC(=O)N1 (stereo unspecified)	-1%	23µM*	?	-6%	6
CC(=O)c1sc(C(C)(C)C)cc1NC(=O)/C=C/C(=O)O	-8%	?	-27%	-6%	-96*
FC(F)(F)c1cccc(NC(=S)N(CCCN2CCCC2)Cc2cccn2Cc2ccc(Cl)cc2)c1	23µM*	16µM*	?	?	-89*
Cc1c(NS(=O)(=O)c2cccc(C(=O)NCc3ccco3)c2)c(=O)n(-c2ccccc2)n1C	0%	?	?	-3%	10
O=C(CC1Sc2ccccc2NC1=O)NCc1ccccc1 (stereo unspecified)	6%	-1%	-4%	8%	16
O=C(COc1ccccc1[N+](=O)[O-])Nc1ccc(NC(=O)c2cc3ccccc3o2)cc1	-22%	?	23µM*	-10%	-12
CSc1ncc(C(=O)NCc2ccccc2)c(-c2ccccc2)n1	/	-12%	-8%	/	/
CCOc1ccc(/C=N/OCC(=O)NCc2ccco2)cc1	-19%	23µM*	?	3%	4
Cc1ccc([C@H]2C[C@@H](O)[C@H](n3cc(C4CC4)nn3)CN2C(=O)C2CCCCC2)cc1	-13%	?	-108%	-1%	16
CCOC(=O)c1ccc(-c2ccc(/C=C(\C#N)c3nc4ccc(C)cc4[nH]3)o2)cc1	/	2.6µM*	23µM*	/	/
O=C(N/N=C/c1cc(Br)cc(Br)c1O)c1ccncc1	?	0.65µM*	2.6µM*	?	164
O=C(NCCc1ccc(F)cc1)C(=O)NCC(c1ccc2c(c1)OCO2)N1CCOCC1 (stereo unspecified)	/	-7%	-5%	/	/
COc1cccc(-n2c(=O)c3c4c(sc3n(Cc3ccc(F)cc3Cl)c2=O)CCCC4)c1	/	?	-9%	/	/
COC(=O)[C@H](CCSC)NC(=O)c1cc2c(cn1)[nH]c1ccccc12	16%	7.3µM*	10µM*	6%	-80*
O=C1S/C(=C\c2ccc(N3CCOCC3)o2)C(=O)N1Cc1c(F)cccc1Cl	3.5µM*	?	7.3µM*	?	20
CCOc1ccc(N(C)S(=O)(=O)c2ccc3[nH]cc(C(=O)NCCCOC)c(=O)c3c2)cc1	0%	21µM*	23µM*	2%	10
COCCN(CCOC)C(=S)Nc1ccccc1	11%	-19%	5%	-11%	-1
Cc1ccc(Cl)cc1-n1c(=O)c2sc3ccccc3c2n(Cc2ccccc2)c1=O	/	5.8µM*	23µM*	/	/
C=CCn1c(SCC(=O)Nc2c(C)n(C)n(-c3ccccc3)c2=O)nc2scc(-c3ccccc3)c2c1=O	-24%	?	?	-10%	-16
COc1ccc(C)cc1NC(=O)c1ccccc1N(C)S(=O)(=O)c1ccccc1	-10%	21µM*	?	-8%	-14
Cc1ccc(-c2nnn(CC(=O)N(CC(=O)NC3CCCCC3)c3ccc(F)c(Cl)c3)n2)o1	18µM*	21µM*	13µM*	?	27
SMILES	HT1080 IDH1KD tx	DT40 TDP1 no CPT	DT40 TDP1 CPT	HT1080NT lethal	IL-1B inflam inh
COc1ccc(C2/C=C\CN(C(=O)C3CCCC3)[C@H](Cc3ccccc3)C(=O)N2Cc2ccc(F)cc2)cc1 (stereo partly specified)	-22%	?	23µM*	-17%	-22
Cc1noc(C)c1NC(=O)N(C)C[C@H]1Oc2ccc(NC(=O)Nc3ccccc3)cc2C(=O)N([C@H](C)CO)C[C@@H]1C	4%	-1%	9%	2%	43
CC1CCc2c(sc3nnn(CC(=O)Nc4c(C(C)C)cccc4C(C)C)c(=O)c23)C1 (stereo unspecified)	/	15µM*	?	/	/
CCOc1ccc(N(CC(=O)Nc2ccccc2C(=O)N2CCOCC2)S(=O)(=O)c2ccc(F)cc2)cc1	9%	-26%	-15%	0%	11
CC(OC(=O)Cn1[nH]c(=O)c2ccccc2c1=O)C(=O)Nc1ccc(Cl)cn1 (stereo unspecified)	1%	9%	-30%	1%	37
N/N=C/C(=N\Nc1ccc(Cl)cc1)C(=O)c1ccncc1	?	-23%	8%	?	-51*
CCCc1c(C(=O)N/N=C/c2c[nH]c3ccccc23)nnn1-c1nonc1N	2%	?	?	-2%	17
COc1ccc(-c2nn(-c3ccccc3)cc2/C=N/n2cnnc2)cc1OC	-1%	-28%	-2%	-3%	?
CCOC(=O)C1(Cc2cccc(Cl)c2)CCCN(C(=O)c2c(CC)noc2C)C1 (stereo unspecified)	4%	12µM*	?	-10%	38
CC(NC(=O)c1cccc(N(C)C)c1)c1ccc(-n2ccnc2)cc1 (stereo unspecified)	11%	-28%	2%	-1%	i
OCCCn1c(-c2ccc(F)cc2)csc1=Nc1ccc(F)cc1	/	15µM*	9.2µM*	/	/
COc1ccc(S(=O)(=O)N2CCOCC2)cc1NC(=O)CCNC(=O)c1ccc([N+](=O)[O-])cc1	5.8µM*	7.3µM*	?	-3%[9.24 µM]	-20
O=C(N/N=C/C=C\c1ccco1)c1ccccn1	-20%	16µM*	9.2µM*	?	-5
CSCC[C@H](NC(=O)C1CCN(S(=O)(=O)c2ccc(C)cc2)CC1)C(=O)NCc1ccco1	-2%	-22%	-26%	-8%	-25
O=C1[C@@H]2Cc3c([nH]c4ccccc34)C(c3ccccc3)N2C(=O)CN1CCO (stereo partly specified)	9%	18%	-2%	0%	-1
